Test results as given in PubChem BioAssay.

Test: basal RPMI8226 viability, no added stimulus, profiling panel, cell-based, calcein-AM fluorescence, 48 h, PK04 Diversity Set (AID 1166);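 note: cells grown under basal conditions without added stimulus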
Conditions: RPMI8226 myeloma viability, higher = more signal
Note: test concentration not given here.

Row | SMILES | z-score
1 | O=C1NC(=O)C2C1C=CC(C(O)c1ccc([N+](=O)[O-])cc1)N2Nc1ccccn1 (centres undefined) | -1.07
2 | O=C1C2C=CC(C(O)c3ccc([N+](=O)[O-])cc3)N(Nc3ccccc3F)C2C(=O)N1c1ccccc1 (centres undefined) | -0.958
3 | COc1ccc([Si](C)(C)[C@@H]2[C@@H](CC(=O)N(CCO)Cc3ccccc3)O[C@]3(C(=O)N(Cc4ccc(I)cc4)c4ccccc43)[C@H]2C)cc1 | -4.17
4 | CN1C(=O)C2C(C1=O)C1C=C(CCCO)C2C(C2CC2)N1Cc1cccc(OC(F)(F)F)c1 (centres undefined) | -0.781
5 | CCOC(=O)C[C@H]1[C@H](OC(=O)c2cc3ccccc3oc2=O)[C@@H](NC(=O)CC(C)C)c2cc(OCCCO)ccc2N1C(=O)Cc1ccc(OC)cc1 | 0.28
6 | NC(=O)N1C(=O)C2C(C1=O)C1C=C(CCCO)C2C(C2CC2)N1Cc1sc2ccccc2c1Cl (centres undefined) | -0.868
7 | COCCn1c(C(=O)N(C)C)cc2c1C[C@H]1CN(C(=O)c3ccccc3)[C@@](Cc3ccc(OC)cc3)(C(=O)OC)[C@@H]21 | -0.843

Test: basal HepG2 mitochondrial membrane potential changes, profiling panel, cell-based, JC-1 fluorescence, 24 h, 100 nL compound (AID 1167)
Conditions: higher = more signal

Row | SMILES | z-score
8 | CCCNC(=O)[C@@]1(Sc2ccc(C)cc2)CC(=O)N(Cc2ccccc2Cl)[C@@H]1c1ccc(CO)cc1I | 0.377
9 | C=CCN1Cc2ccccc2[C@H]2OC(c3ccc(OCCCO)cc3)=N[C@@]2(CCS(=O)(=O)c2ccccc2)C1=O | -0.971
10 | [N-]=[N+]=Nc1ccccc1C[C@]1(C(=O)N2CCOCC2)N=C(c2ccc(OCCCO)cc2)O[C@H]1c1ccccc1N=[N+]=[N-] | 1.81
11 | C[C@]1(C(=O)O)c2ccccc2C(=O)N(Cc2cc(F)cc(C(F)(F)F)c2)[C@H]1c1ccc(CO)cc1 | -0.23
12 | CC(C)c1nc2cc(Br)ccc2c(=O)o1 | -0.0593
13 | CN(C)CCCC[C@@H]1NC(=O)[C@H]2C[C@@H](C(=O)O)[C@@H](c3ccc(O)cc3)N2C1=O | -0.0533
14 | CN1C(=O)C2C(C3CC3)C=C3CN(Cc4cccc(Cl)c4)[C@@H]([C@@H](O)Cc4ccccc4)C3C2C1=O (some centres undefined) | 1.24
15 | C=CCC(OC(C)=O)[C@@H]1[C@@H](N(Cc2ccc(-c3cccc(C(F)(F)F)c3)o2)C(=O)c2ccc(-c3ccccc3)cc2)c2cc(OCCCO)ccc2N1C(=O)c1ccc2ccccc2c1 (some centres undefined) | 2.76
16 | CCCCC(O)C1C=CC2C(=O)N(c3ccccc3)C(=O)C2N1Nc1ccc(C#N)cc1 (centres undefined) | -0.622
17 | NC(=O)N1C(=O)C2C(C1=O)C1C=C(CCCO)C2C(c2ccc(CN3CCCC3)cc2)N1Cc1sc2ccccc2c1Cl (centres undefined) | 0.916
18 | CC(C)=CCCC(C)=CC(O)C1C=CC2C(=O)NC(=O)C2N1Nc1ccccn1 (centres undefined) | -0.23
19 | Cc1ccc(S[C@]2(C(=O)NCCCN(C)C)CC(=O)N(C3Cc4ccccc4C3)[C@@H]2c2ccc(CO)cc2I)cc1 | -0.188
20 | COc1ccc(C#Cc2ccc3c(c2)[C@]2(C(=O)N3)[C@H](C(=O)O)[C@H]3C(=O)O[C@H](c4ccccc4)[C@H](c4ccccc4)N3[C@@H]2c2ccccc2OCCO)cc1 | -3.99
21 | COc1ccc(CCNC(=O)[C@@H]2c3ccccc3C(=O)N(Cc3ccccc3OC)[C@H]2c2ccc(CO)cc2)cc1 | 1.22
22 | C=CCC(OC(C)=O)[C@@H]1[C@@H](N(Cc2cccc3ccccc23)C(=O)Cc2ccc(OC)cc2)c2cc(OCCCO)ccc2N1C(=O)Cc1ccc2ccccc2c1 (some centres undefined) | 3
23 | CC(C)(C)OC(=O)CC[C@@]1(C(=O)NCCN2CCOCC2)N=C(c2ccc(OCCCO)cc2)O[C@@H]1c1ccccc1CN=[N+]=[N-] | 0.777
24 | CC(C)NC(=O)[C@@]1(C)c2ccccc2C(=O)N(Cc2ccccc2)[C@H]1c1ccc(CO)cc1 | 2.88
25 | CN(C)c1ccc(C(O)C2C=CC3C(=O)N(Cc4ccccc4)C(=O)C3N2n2cnnc2)cc1 (centres undefined) | 0.0219
26 | COc1ccc(C(=O)Nc2ccc(CN3C(=O)[C@@]4(O[C@@H](CCn5cc(CCO)nn5)[C@H]([Si](C)(C)c5ccc(OC)cc5)[C@H]4C)c4ccccc43)cc2)cc1 | -1.29
27 | CC(C)C[C@H]1NC(=O)C([C@@H](C)OCc2ccccc2)NC(=O)[C@@]23C(=O)N[C@@H](Cc4ccccc4)C2[C@H](C)[C@@]2(C)O[C@H]2C3/C=C/C/C=C\CNC1=O (some centres undefined) | 0.169
28 | COc1ccc([Si](C)(C)[C@@H]2[C@@H](CC(=O)N3CCC[C@H]3CO)O[C@]3(C(=O)N(Cc4cccc(N5CCCCC5=O)c4)c4ccccc43)[C@H]2C)cc1 | -2.13
29 | CO[C@H]1O[C@H](CO)[C@@H](OC(=O)Nc2ccccc2-c2ccccc2)[C@H](OC(=O)Nc2ccccc2)[C@H]1OC(=O)Nc1ccccc1 | -0.216
